The campaign covered roughly 300,000 compounds. About 3,700 (1.2%) were called active. Another 20% or so got no clear call; they are omitted. The call rests on the fitted dose curve; tested in HEK293 cells. The list comes from a sample in which actives are over-represented; it also holds similar structures and randomly drawn compounds. Entries that show only a call come without a potency.
Assay: qHTS for Inhibitors of binding or entry into cells for Lassa Virus; further: nearly all actives have a fitted effect of over 50% in size
Conditions: Lassa virus pseudotype entry inhibition, cell reporter; series mostly up to 37.9 µM
In the case of `COC(=O)c1ccc(C(=O)OC)c(NC(=S)N2CCN(c3ccc(F)cc3)CC2)c1`, the Potency is reported as “inactive”.
For `COc1ccc(-c2csc3ncnc(N4CCN(S(=O)(=O)c5ccccc5C#N)CC4)c23)cc1`, the Potency was “inactive”.
For `CCCOc1ccc(C(=O)CCC(=O)OC(C)C(=O)Nc2ccc(NC(C)=O)cc2)cc1` (stereo unspecified), the Potency was “inactive”.
For `COc1cc(NC(=O)CSc2ccc(-c3cccnc3)nn2)cc(OC)c1`, the Potency was “inactive”.
For `CN(c1ccccc1)S(=O)(=O)c1cccc(NC(=O)Cc2ccc(Cl)cc2)c1`, the Potency was 8.91 µM (active).
With `CCOC(=O)c1c(-c2cccc(C)c2)csc1NC(=O)c1c(-c2ccccc2)noc1C` the Potency was 0.562 µM (active).
In the case of `O=C1c2ccccc2C(=O)C1c1ccccc1F`, the Potency is reported as “inactive”.
With `O=C(CC1Sc2ccccc2NC1=O)NNc1ccc(Cl)c(Cl)c1` (stereo unspecified) the Potency was “inactive”.
With `Fc1ccc(-n2ncc3c(Nc4ccc(Oc5ccccc5)cc4)ncnc32)cc1` the Potency was “inactive”.
For `O=C(c1cc(C(=O)N2CCN(c3ccc(F)cc3)CC2)cc([N+](=O)[O-])c1)N1CCN(c2ccc(F)cc2)CC1`, the Potency was “inactive”.
For `O=c1[nH]c(NCCO)nnc1Cc1ccc(Cl)cc1`, the Potency was “inactive”.
In the case of `Cc1ccc(NC(=O)c2ccc(CSc3ncnc4nc[nH]c34)cc2)c(C)c1`, the Potency is reported as 17.8 µM (active).
With `CCc1ccc(NS(=O)(=O)c2ccc3[nH]cc(C(=O)NCCc4cccc(C)c4)c(=O)c3c2)cc1` the Potency was “inactive”.
For `Cc1ccc(S(=O)(=O)N2CCC(C(=O)NCCC3=CCCCC3)CC2)cc1C`, the Potency was “inactive”.
With `COc1ccccc1OCc1nc2ccccc2s1` the Potency was 10 µM (active).
In the case of `Cc1cccc(N2CCN(C(=O)CCn3c(=O)c4cccn4c4cccnc43)CC2C)c1` (stereo unspecified), the Potency is reported as 7.94 µM (active).
For `O=C(CN1C(=O)c2ccccc2S1(=O)=O)NC1CCCCC1`, the Potency was “inactive”.
With `Cc1cc(C)c2nc(NC(=O)c3ccc4c(c3)OCO4)sc2c1` the Potency was “inactive”.
With `Cc1cc(C)nc(Nc2n[nH]c(-c3ccccc3N)n2)n1` the Potency was 6.31 µM (active).
In the case of `O=C(Nc1nc2ccccc2s1)c1ccc2c(c1)OCO2`, the Potency is reported as 2.51 µM (active).
In the case of `NC(CSC1(c2ccccc2)c2ccccc2-c2ccccc21)C(=O)O` (stereo unspecified), the Potency is reported as “inactive”.
With `CCc1cccc(NC(=O)CN(C)S(=O)(=O)c2ccc3[nH]c4c(c3c2)CCCC4)c1` the Potency was “inactive”.
For `Cn1nnc2cc(C(=O)NCCC3=CCCCC3)ccc21`, the Potency was 8.91 µM (active).
For `Cc1cccnc1CCNC(=O)C1CCC(=O)N(Cc2cccc(F)c2)C1` (stereo unspecified), the Potency was “inactive”.
With `O=C(Nc1c(Br)cc2c(c1Br)Cc1ccccc1-2)C(F)(F)F` the Potency was “inactive”.
With `CCC1(C)Cc2c(sc3nc(SC)[nH]c(=O)c23)CO1` (stereo unspecified) the Potency was “inactive”.
With `O=C(CSc1nnnn1C1CCCC1)N1CCCCC1` the Potency was “inactive”.
With `CCOC(=O)C1=C(NC(=S)NC(=O)c2ccccc2)c2ccccc2CC1(C)C` the Potency was 1.41 µM (active).
In the case of `CN1CCCC(OC(=O)COc2ccc(Br)cc2)C1` (stereo unspecified), the Potency is reported as “inactive”.
In the case of `CCOC(=O)C(C)Sc1nc2ccccc2c(=O)n1CC1CCCCC1` (stereo unspecified), the Potency is reported as “inactive”.
In the case of `COc1cccc(C=CC(=O)C=CC=Cc2ccccc2)c1`, the Potency is reported as “inactive”.
With `CCS(=O)(=O)Nc1ccc(C2=NN(S(=O)(=O)c3ccc(F)cc3)C(c3ccco3)C2)cc1` (stereo unspecified) the Potency was 7.3 µM (active).
For `CCOC(=O)C1CCCN(C(=O)C2CCN(S(=O)(=O)c3ccc(Cl)c(C(F)(F)F)c3)CC2)C1` (stereo unspecified), the Potency was “inactive”.
In the case of `CCN(CC)CCN(C(=O)c1ccc(S(=O)(=O)N2CCOCC2)cc1)c1nc2cc3c(cc2s1)OCCO3`, the Potency is reported as “inactive”.
With `CCOc1ccccc1-c1nc(CN2CCC(C(=O)N3CCOCC3)CC2)c(C)o1` the Potency was “inactive”.
With `Cn1c(C(=O)NCCN2CCc3ccccc3C2)cc2c(=O)[nH]c3ccccc3c21` the Potency was 0.92 µM (active).
In the case of `CC(C)CN1CC(C)C(=O)N(c2ccccc2)C1=S` (stereo unspecified), the Potency is reported as “inactive”.
In the case of `Cc1cccc(C(=O)Nc2ccc(C(=O)N/N=C/c3cccc(C)n3)cc2)c1`, the Potency is reported as “inactive”.
With `COc1ccc(C(C(=O)NC2CCCCC2)N(C(=O)c2snc(C(N)=O)c2N)c2ccccc2OC)cc1` (stereo unspecified) the Potency was 10 µM (active).
With `O=C(c1cccs1)n1nc(NCc2ccccc2)nc1NCc1ccccc1` the Potency was 10 µM (active).
In the case of `O=C(Nc1ccccc1)c1ccc2c(c1)OCCCO2`, the Potency is reported as 3.16 µM (active).
With `COc1cccc(Nc2ncccc2C(=O)O)c1` the Potency was “inactive”.
In the case of `C/C(CC(=O)Nc1cccc(F)c1)=N\NC(=O)C(=O)NC1CCCCC1`, the Potency is reported as “inactive”.
For `COc1ccccc1N(CCOc1ccccc1)S(=O)(=O)c1ccccc1`, the Potency was “inactive”.
In the case of `COc1ccc(CCN2C(=O)c3[nH]nc(-c4ccccc4O)c3C2c2ccc(C)cc2)cc1OC` (stereo unspecified), the Potency is reported as 10 µM (active).
For `Cc1cc(NC(=O)CCC(=O)N(CC(=O)NCC2CCCO2)c2ccccc2)no1` (stereo unspecified), the Potency was “inactive”.
In the case of `O=C(Nc1ccc(NC(=O)c2cccs2)cn1)c1ccco1`, the Potency is reported as 3.98 µM (active).
With `CN(c1ccccc1)S(=O)(=O)c1ccc(Cl)c(C(=O)OCC(N)=O)c1` the Potency was “inactive”.
For `CCc1cc(C(N)=O)c(NC(=O)c2ccc(OC)cc2)s1`, the Potency was “inactive”.
In the case of `CC(C)c1ccc(NC(=O)c2ccc(Cn3nc(N4CCN(c5ccccc5)CC4)ccc3=O)o2)cc1`, the Potency is reported as “inactive”.
With `O=C(c1cc(COc2cccc(C(F)(F)F)c2)on1)N1CCSCC1` the Potency was “inactive”.
In the case of `Cc1ccc(OCc2cc(C(=O)N(C)CCn3ccnc3C)no2)cc1C`, the Potency is reported as “inactive”.
With `CCN(CC)S(=O)(=O)c1ccc2c(c1)c(=O)c(C(=O)N1CCN(c3cccc(Cl)c3)CC1)cn2C` the Potency was “inactive”.
In the case of `NC(=O)C1(Nc2ccccc2Cl)CCCC1`, the Potency is reported as “inactive”.
In the case of `NC1=NC(c2ccc([N+](=O)[O-])cc2)N(c2ccc(F)cc2)C(N)=N1` (stereo unspecified), the Potency is reported as “inactive”.
In the case of `CC(OC(=O)c1ccc(Cl)cc1O)C(=O)NCCC1=CCCCC1` (stereo unspecified), the Potency is reported as “inactive”.
In the case of `Cc1ccccc1N1CC(C(=O)Nc2nnc(SCCC3OCCO3)s2)CC1=O` (stereo unspecified), the Potency is reported as “inactive”.
With `Cc1cc(C(=O)Cn2cnc3cc([N+](=O)[O-])ccc3c2=O)c(C)n1CC1CCCO1` (stereo unspecified) the Potency was “inactive”.
For `CCCn1c(C)cc(-c2csc(NC(=O)CCc3nc4ccccc4c(=O)[nH]3)n2)c1C`, the Potency was “inactive”.
For `CC(Nc1nc(N2CCCC2)nc2ccccc12)c1ccccc1` (stereo unspecified), the Potency was 12.6 µM (active).
In the case of `COc1ccccc1NS(=O)(=O)c1ccc(C(=O)N2CCN(c3ccccc3O)CC2)cc1`, the Potency is reported as “inactive”.
With `Cc1ccc2c(c1)C1CN(C)CCC1N2S(=O)(=O)c1cccc(F)c1` (stereo unspecified) the Potency was “inactive”.
For `NC(=O)c1nsc(C(=O)N(CCCN2CCOCC2)C(C(=O)NC2CCCCC2)c2ccc(Cl)cc2)c1N` (stereo unspecified), the Potency was “inactive”.
In the case of `COc1ccc(C(=O)Nc2ccccc2C(=O)N/N=C/c2ccccc2OC)cc1`, the Potency is reported as “inactive”.
In the case of `CN(C)c1nc(NN)nc(Nc2ccc(F)cc2)n1`, the Potency is reported as “inactive”.
In the case of `CC(C)CC1(C)NC(=O)N(CC(=O)Nc2ccc3c(c2)OCCO3)C1=O` (stereo unspecified), the Potency is reported as “inactive”.
With `Cc1ccccc1NC(=S)N(CCCN1CCOCC1)Cc1cccs1` the Potency was “inactive”.
For `Cc1[nH]c2ccc(S(N)(=O)=O)cc2c1C`, the Potency was “inactive”.
In the case of `CN1CCOC1c1ccc(C2OCCN2C)cc1` (stereo unspecified), the Potency is reported as “inactive”.
With `Cc1ccc(C(=O)NCC(=O)OCC(=O)NC2CCCCCCC2)cc1` the Potency was “inactive”.
In the case of `Brc1ccc(-c2csc(N/N=C/c3ccc4c(c3)OCO4)n2)cc1`, the Potency is reported as “inactive”.
In the case of `Cc1ccc(SCCC(=O)OCC(=O)Nc2ncc(Cl)cc2Cl)cc1`, the Potency is reported as “inactive”.
For `CCOC(=O)c1ccc(NC(=O)c2ccc(NC(=O)C3CCCO3)cc2)cc1` (stereo unspecified), the Potency was “inactive”.
For `COc1ccc(-c2csc(NC(=O)CCCc3cccs3)n2)cc1`, the Potency was “inactive”.
In the case of `COc1cccc(NC(=O)CC2C(=O)NCCN2C(=S)Nc2ccc(F)cc2)c1` (stereo unspecified), the Potency is reported as “inactive”.
In the case of `NC(=S)N/N=C/c1ccc([N+](=O)[O-])cc1`, the Potency is reported as “inactive”.
With `CC(=O)NC1(c2ccc(F)cc2)CCN(C(=O)c2c(F)cccc2F)CC1` the Potency was “inactive”.
In the case of `O=C(CCNC(=O)c1ccc(Br)cc1)Nc1cccc(S(=O)(=O)N2CCCCC2)c1`, the Potency is reported as “inactive”.
For `OCc1ccc(-c2ccccc2)c(-c2ccccc2)c1`, the Potency was “inactive”.
For `O=c1c2c(nc3cc(-c4cccc(Cl)c4)[nH]n13)CCCC2`, the Potency was 4.47 µM (active).
With `CCc1ccc(C(=O)C(C)OC(=O)CN2C(=O)NC3(CCCC3)C2=O)cc1` (stereo unspecified) the Potency was “inactive”.
With `COc1ccccc1NC(=O)Nc1nc(CC(=O)Nc2ccccc2F)cs1` the Potency was “inactive”.
For `CCOc1ccc(/C=C(/C#N)c2nnc(N3CCOCC3)n2-c2ccccc2)cc1OC`, the Potency was “inactive”.
With `COc1ccc(CCNC(=S)N2CCN(S(=O)(=O)c3ccc(Cl)cc3)CC2)cc1` the Potency was “inactive”.
For `CC1CCC2CCCCC2N1C(=O)c1cc([N+](=O)[O-])cc([N+](=O)[O-])c1` (stereo unspecified), the Potency was “inactive”.
With `CCOc1ccc(NC(=O)c2cn(C3CCCCC3)c(=O)c3c2c2ccccc2n3C)cc1` the Potency was “inactive”.
In the case of `Cc1ccc(C(CC(=O)O)NC(=O)c2ccc(S(=O)(=O)N3CCCC3)cc2)cc1` (stereo unspecified), the Potency is reported as “inactive”.
With `COc1ccc(/C=C2\SC(=O)N(CCC(=O)NC3CCS(=O)(=O)C3)C2=O)cc1` (stereo unspecified) the Potency was “inactive”.
For `COc1ccc(NS(=O)(=O)c2ccc(C)c(C(=O)NCC(c3cccs3)N3CCOCC3)c2)cc1` (stereo unspecified), the Potency was “inactive”.
With `CSCCC(NC(=O)COc1ccccc1)C(=O)OCc1ccc(Cl)cc1` (stereo unspecified) the Potency was “inactive”.
In the case of `COc1ccccc1N1CCN(c2nc(C)cc(=O)[nH]2)CC1`, the Potency is reported as “inactive”.
In the case of `CC1=CCC2C(=O)N(c3cccc(C(=O)NC(C)c4ccccc4)c3)C(=O)C2C1` (stereo unspecified), the Potency is reported as “inactive”.
In the case of `COc1ccc(NS(=O)(=O)c2ccc(N3CCOCC3)c(NC(=O)/C=C/C(=O)O)c2)cc1`, the Potency is reported as “inactive”.
For `OC(CN=c1sc2ccccc2n1CC(O)COc1ccccc1)COc1ccccc1` (stereo unspecified), the Potency was 20.6 µM (active).
In the case of `O=C(Cn1c(-c2cccs2)cc2ccccc21)NCCc1ccc(Cl)cc1`, the Potency is reported as “inactive”.
For `OC1CCCN(c2ncnc3c2nnn3Cc2c(F)cccc2Cl)C1` (stereo unspecified), the Potency was 6.31 µM (active).
With `O=C(COc1ccc(S(=O)(=O)N2CCOCC2)cc1Cl)N1CCOCC1` the Potency was “inactive”.
In the case of `COc1cc(C(=O)N2CCN(c3ccc(Nc4ccc(C)cc4)nn3)CC2)cc(OC)c1OC`, the Potency is reported as “inactive”.
With `CCOc1ccc(C(=O)CCC(=O)Nc2ccncc2)cc1` the Potency was “inactive”.
In the case of `N#Cc1ccccc1S(=O)(=O)N1CCN(C(=O)c2cc(-c3ccccc3)nn2-c2ccccc2)CC1`, the Potency is reported as “inactive”.
In the case of `COc1cc(/C=C2\SC(=S)N(Nc3ncc(C(F)(F)F)cc3Cl)C2=O)cc(OC)c1OC`, the Potency is reported as “inactive”.

Reference: PubChem BioAssay AID540256 (National Center for Advancing Translational Sciences (NCATS), 2011)
Potency means the concentration at half of the fitted maximal effect.
